Test results from PubChem BioAssay (Tox21).
Results filed as inconclusive are left out. Calls of active or inactive are those of the source. Unless noted, calls follow the shape of the dose curve; as a rule, active = well fitted curve in the direction sought with a large enough effect in the repeat runs; inconclusive = weak or mixed curves; inactive = no such curve, though single readings can be large; an effect the other way counts as inactive or inconclusive.

What was measured:
[1] = qHTS assay to identify small molecule agonists of the androgen receptor (AR) signaling pathway in the presence of an antagonist - cell viability counter screen (AID 1259379); also: series mostly up to about 92 µM; nearly all actives have a fitted effect of over 25% in size
How it was run: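 MDA-kb2 human breast carcinoma cells (stable MMTV-luciferase, AR/GR responsive) were seeded 3,000 cells/well, pre-incubated 5 hr at 37C without CO2, then given 3.0uM nilutamide and compounds at 15 concentrations for 16 hr. Viability was read by CellTiter-Fluor fluorescence.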

[2] = qHTS assay to identify small molecule agonists of the estrogen receptor beta (ER-beta) signaling pathway - cell viability counter screen (AID 1259380); also: nearly all actives have a fitted effect of over 30% in size
How it was run: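 ER-beta-UAS-bla HEK293T cells in medium with 2% charcoal-stripped FBS were preincubated 6 hr at 37C, dosed with compound in DMSO for 16 hr, then after the bla read, CellTiter-Glo was added for 30 min at room temperature; luminescence recorded.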

[3] = target: Androgen receptor (Homo sapiens) (UniProt P10275); assay: qHTS assay to identify small molecule agonists of the androgen receptor (AR) signaling pathway in the presence of an antagonist (AID 1259381; calls by dose curve; also: nearly all actives have a fitted effect of over 15% in size)
How it was run: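 MDA-kb2 human breast carcinoma cells carrying an MMTV-luciferase reporter (AR- and GR-responsive) were treated with compounds at 15 concentrations plus 3.0uM final nilutamide for 16hr at 37C without CO2; luminescence was read after ONE-Glo addition.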

[4] = qHTS assay to identify small molecule antagonists of the estrogen receptor beta (ER-beta) signaling pathway - cell viability counter screen (AID 1259382);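 also: HEK293T cells carrying ER-beta-UAS-bla reporter stimulated with estradiol; series mostly up to about 92 µM; nearly all actives have a fitted effect of over 55% in size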
How it was run: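 ER-beta-UAS-bla HEK293T cells (2,000/well, 2% charcoal-stripped FBS) were pre-incubated 6 hr at 37C, then given compound plus 1nM final 17-beta-estradiol for 16 hr. Viability was read in the same wells by CellTiter-Glo luminescence after 30 min at room temperature.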

[5] = target: Estrogen receptor (Homo sapiens) (UniProt P03372); assay: qHTS assay to identify small molecule agonists of the estrogen receptor alpha (ER-alpha) signaling pathway in the presence of an antagonist (AID 1259383; calls by dose curve; also: top concentration of the series differs between compounds; nearly all actives have a fitted effect of over 15% in size)
How it was run: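 VM7Luc4E2 cells (endogenous full-length ER-alpha, 4×ERE-luciferase) were precultured 5 days in phenol red-free medium with 10% charcoal-stripped FBS, given 10.0nM ICI-182,780 (final), then treated with compounds at 15 concentrations for 22hr at 37C; luminescence read with ONE-Glo.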

[6] = qHTS assay to identify small molecule agonists or antagonists of the thyroid stimulating hormone receptor (TSHR) signaling pathway - wild type cell line counter screen (AID 1259384; calls by dose curve)
How it was run: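 Wild-type HEK293 cells were plated 18 h at 37 C/5% CO2, pin-dosed with compound plus Ro20-1724 medium, held 30 min at room temperature, then given cAMP-d2 and anti-cAMP-cryptate; fluorescence was read after 1 h. Fifteen concentrations, triplicate.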

[7] = target: Thyrotropin receptor (Homo sapiens) (UniProt P16473); assay: qHTS assay to identify small molecule antagonists of the thyroid stimulating hormone receptor (TSHR) signaling pathway (AID 1259385; calls by dose curve; also: nearly all actives have a fitted effect of over 20% in size)
How it was run: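 TSHR-HEK293 cells were plated and held 18 h at 37C/5% CO2, then given compound plus Ro20-1724 and stimulated with TSH at 1.5 ng/mL final. After 30 min at room temperature, cAMP was detected with cAMP-d2/anti-cAMP-cryptate (1 h) by fluorescence.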

[8] = qHTS assay to identify small molecule agonists of the estrogen receptor alpha (ER-alpha) signaling pathway in the presence of an antagonist - cell viability counter screen (AID 1259386);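 also: series mostly up to about 92 µM; cells exposed to compounds for 22 h at 37 °C before the viability read; nearly all actives have a fitted effect of over 30% in size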
How it was run: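 VM7Luc4E2 cells (endogenous full-length ER-alpha, 4×ERE-luciferase) were held 5 days in phenol red-free medium with 10% charcoal-stripped FBS, plated, then given 10.0nM ICI-182,780 and compounds at 15 concentrations for 22hr at 37C; viability read by CellTiter-Fluor fluorescence.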

[9] = target: Progesterone receptor (Homo sapiens) (UniProt P06401); assay: qHTS assay to identify small molecule agonists of the progesterone receptor (PR) signaling pathway (AID 1346784; calls by dose curve; also: nearly all actives have a fitted effect of over 30% in size)
How it was run: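 PR-UAS-bla HEK 293T cells carrying a UAS-driven beta-lactamase reporter were seeded in medium with 2% charcoal-stripped FBS, preincubated 6 hr at 37C, then exposed to compounds in DMSO for 16 hr; agonism was read by LiveBLAzer B/G FRET fluorescence.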

[10] = qHTS assay to identify small molecule antagonists of the progesterone receptor (PR) signaling pathway - cell viability counter screen (AID 1346798); also: series mostly up to about 92 µM; nearly all actives have a fitted effect of over 50% in size
How it was run: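 PR-UAS-bla HEK293T cells in medium with 2% charcoal-stripped FBS were treated with compounds plus R5020 for 16 hr at 37C. Cell viability was then read by CellTiter-Glo luminescence after 30 min at room temperature in the same wells.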

[11] = qHTS assay to identify small molecule agonists of the progesterone receptor (PR) signaling pathway - cell viability counter screen (AID 1346799; calls by dose curve; also: nearly all actives have a fitted effect of over 45% in size)
How it was run: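 PR-UAS-bla HEK293T cells, 3,000 per well in medium with 2% charcoal-stripped FBS, were preincubated 6 hr at 37C, then exposed to compounds for 16 hr; viability was read as CellTiter-Glo luminescence after 30 min at room temperature.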

[12] = qHTS assay to identify small molecule antagonists of the TGF-beta/Smad signaling pathway - cell viability counter screen (AID 1346824); also: nearly all actives have a fitted effect of over 50% in size
How it was run: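 SBE-bla HEK 293T cells were plated overnight at 37 C, then given compounds in DMSO plus TGF-beta1 (added as 0.25 ng/mL solution) for 5 hr. After the bla read, CellTiter-Glo was added to the same wells and luminescence read after 30 min at room temperature.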

[13] = qHTS assay to identify small molecule agonists of the TGF-beta/Smad signaling pathway - cell viability counter screen (AID 1346829); also: top concentration of the series differs between compounds; nearly all actives have a fitted effect of over 45% in size
How it was run: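 Tox21 qHTS format: SBE-bla HEK 293T cells treated with DMSO-dissolved compounds for 5 hr; CellTiter-Glo luminescence after 30 min at room temperature.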

[14] = qHTS assay to identify small molecule agonists of the TGF-beta/Smad signaling pathway (AID 1346859; active = well fitted activation curve with a large enough effect in the signal ratio in the repeat runs, not every such curve was filed as active; the % refers to the signal ratio; also: series mostly up to about 77 µM)
How it was run: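 HEK 293T cells stably carrying a beta-lactamase reporter driven by the Smad binding element were seeded overnight, exposed to DMSO-dissolved compounds for 5 hr at 37 C, 5% CO2, then loaded with FRET substrate for 2 hr at room temperature.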

[15] = target: Thyrotropin-releasing hormone receptor (Homo sapiens) (UniProt P34981); assay: qHTS assay to identify small molecule antagonists of the thyrotropin-releasing hormone receptor (TRHR) signaling pathway (AID 1346877; active = well fitted inhibition curve with a large enough effect in the repeat runs, not every such curve was filed as active; also: series mostly up to about 51 µM)
How it was run: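 TRHR-expressing HEK293 cells were seeded, cultured 18 h at 37 °C, then loaded with calcium dye for 2 h. Compounds were pre-incubated 5 min at room temperature before 1 nM TRH (final) was added, and kinetic fluorescence was recorded for 3 min.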

[16] = target: Thyrotropin-releasing hormone receptor (Homo sapiens) (UniProt P34981); assay: qHTS assay to identify small molecule agonists of the thyrotropin-releasing hormone receptor (TRHR) signaling pathway (AID 1346891; calls by dose curve; also: series mostly up to about 58 µM)
How it was run: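 TRHR-expressing HEK293 cells were plated 18 h at 37 °C/5% CO2, loaded with calcium dye 2 h at 37 °C, then given compound in DMSO; fluorescence was read kinetically for 3 min at 1 s intervals.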

[17] = Human pregnane X receptor (PXR) small molecule agonists, qHTS cell viability counter screen (AID 1346977); also: nearly all actives have a fitted effect of over 50% in size
How it was run: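 PXR-Luc HepG2 cells in medium with 5% charcoal-stripped FBS were pre-incubated 5hr, then exposed to compounds for 24hr at 37C. Viability was read in the same wells by CellTiter-Fluor fluorescence, reagent added after 23hr with a 1hr incubation.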

[18] = Caspase-3/7 induction in HepG2 cells by small molecules, qHTS assay (AID 1346978); also: nearly all actives have a fitted effect of over 15% in size
How it was run: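 Wild-type HepG2 cells (2,000/well) were settled 5 h at 37 C, 5% CO2, then exposed to compounds in DMSO for 17 h. Caspase-3/7 activity was read by luminescence 30 min after adding Caspase-Glo 3/7 reagent at room temperature.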

[19] = Caspase-3/7 induction in CHO-K1 cells by small molecules, qHTS cell viability counter screen (AID 1346979); also: nearly all actives have a fitted effect of over 35% in size
How it was run: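 Wild-type CHO-K1 cells were seeded at 1,500 per well, rested 5hr at 37 C, then exposed to compounds in DMSO. After 16hr, CellTiter-Fluor reagent was added and fluorescence read 1hr later as the viability measure.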

Measured: Potency

Progesterone receptor (Homo sapiens), sequence (P06401 whole entry, looked up): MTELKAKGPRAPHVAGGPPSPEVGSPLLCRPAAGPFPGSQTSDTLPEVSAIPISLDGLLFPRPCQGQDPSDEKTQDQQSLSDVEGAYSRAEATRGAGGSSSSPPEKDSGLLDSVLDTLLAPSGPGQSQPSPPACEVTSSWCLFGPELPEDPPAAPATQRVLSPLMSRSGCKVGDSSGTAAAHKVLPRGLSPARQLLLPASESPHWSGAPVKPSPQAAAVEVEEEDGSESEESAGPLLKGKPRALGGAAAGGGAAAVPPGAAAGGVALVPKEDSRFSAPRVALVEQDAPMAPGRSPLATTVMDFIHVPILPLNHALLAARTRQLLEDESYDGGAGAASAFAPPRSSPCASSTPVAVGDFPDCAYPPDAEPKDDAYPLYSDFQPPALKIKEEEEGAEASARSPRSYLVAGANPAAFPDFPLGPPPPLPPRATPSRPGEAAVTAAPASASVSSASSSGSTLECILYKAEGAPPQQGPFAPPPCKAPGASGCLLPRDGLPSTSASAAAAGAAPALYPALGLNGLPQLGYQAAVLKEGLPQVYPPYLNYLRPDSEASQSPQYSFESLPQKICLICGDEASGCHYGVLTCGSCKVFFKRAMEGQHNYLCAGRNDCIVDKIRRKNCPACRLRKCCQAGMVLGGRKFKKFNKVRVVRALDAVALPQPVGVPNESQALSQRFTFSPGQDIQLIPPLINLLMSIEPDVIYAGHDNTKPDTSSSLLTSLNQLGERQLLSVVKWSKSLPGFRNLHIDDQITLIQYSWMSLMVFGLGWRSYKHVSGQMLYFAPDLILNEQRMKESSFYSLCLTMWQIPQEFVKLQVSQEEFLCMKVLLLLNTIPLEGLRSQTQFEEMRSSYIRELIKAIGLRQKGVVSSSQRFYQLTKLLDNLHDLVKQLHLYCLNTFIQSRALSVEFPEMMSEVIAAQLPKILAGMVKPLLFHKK
Thyrotropin receptor (Homo sapiens), sequence (P16473 whole entry, looked up): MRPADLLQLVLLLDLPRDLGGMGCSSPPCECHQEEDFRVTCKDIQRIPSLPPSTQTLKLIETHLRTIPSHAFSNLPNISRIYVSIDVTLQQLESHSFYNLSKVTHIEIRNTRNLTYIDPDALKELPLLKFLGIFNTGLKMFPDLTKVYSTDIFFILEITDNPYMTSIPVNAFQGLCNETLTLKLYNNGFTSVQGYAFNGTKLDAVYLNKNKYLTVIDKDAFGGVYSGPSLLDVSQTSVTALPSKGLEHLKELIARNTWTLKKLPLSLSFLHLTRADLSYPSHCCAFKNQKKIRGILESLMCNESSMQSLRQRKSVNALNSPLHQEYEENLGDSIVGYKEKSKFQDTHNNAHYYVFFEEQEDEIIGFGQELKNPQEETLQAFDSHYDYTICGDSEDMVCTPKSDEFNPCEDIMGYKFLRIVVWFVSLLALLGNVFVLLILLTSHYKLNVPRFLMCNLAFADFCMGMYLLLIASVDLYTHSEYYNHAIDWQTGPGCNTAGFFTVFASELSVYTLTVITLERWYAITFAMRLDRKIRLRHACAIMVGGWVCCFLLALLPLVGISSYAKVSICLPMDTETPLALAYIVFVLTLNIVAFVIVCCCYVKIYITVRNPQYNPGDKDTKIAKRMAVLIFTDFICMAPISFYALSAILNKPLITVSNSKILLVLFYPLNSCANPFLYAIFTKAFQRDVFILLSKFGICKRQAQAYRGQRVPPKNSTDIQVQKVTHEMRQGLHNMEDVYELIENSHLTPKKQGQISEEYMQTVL
Androgen receptor (Homo sapiens), sequence (P10275 whole entry, looked up): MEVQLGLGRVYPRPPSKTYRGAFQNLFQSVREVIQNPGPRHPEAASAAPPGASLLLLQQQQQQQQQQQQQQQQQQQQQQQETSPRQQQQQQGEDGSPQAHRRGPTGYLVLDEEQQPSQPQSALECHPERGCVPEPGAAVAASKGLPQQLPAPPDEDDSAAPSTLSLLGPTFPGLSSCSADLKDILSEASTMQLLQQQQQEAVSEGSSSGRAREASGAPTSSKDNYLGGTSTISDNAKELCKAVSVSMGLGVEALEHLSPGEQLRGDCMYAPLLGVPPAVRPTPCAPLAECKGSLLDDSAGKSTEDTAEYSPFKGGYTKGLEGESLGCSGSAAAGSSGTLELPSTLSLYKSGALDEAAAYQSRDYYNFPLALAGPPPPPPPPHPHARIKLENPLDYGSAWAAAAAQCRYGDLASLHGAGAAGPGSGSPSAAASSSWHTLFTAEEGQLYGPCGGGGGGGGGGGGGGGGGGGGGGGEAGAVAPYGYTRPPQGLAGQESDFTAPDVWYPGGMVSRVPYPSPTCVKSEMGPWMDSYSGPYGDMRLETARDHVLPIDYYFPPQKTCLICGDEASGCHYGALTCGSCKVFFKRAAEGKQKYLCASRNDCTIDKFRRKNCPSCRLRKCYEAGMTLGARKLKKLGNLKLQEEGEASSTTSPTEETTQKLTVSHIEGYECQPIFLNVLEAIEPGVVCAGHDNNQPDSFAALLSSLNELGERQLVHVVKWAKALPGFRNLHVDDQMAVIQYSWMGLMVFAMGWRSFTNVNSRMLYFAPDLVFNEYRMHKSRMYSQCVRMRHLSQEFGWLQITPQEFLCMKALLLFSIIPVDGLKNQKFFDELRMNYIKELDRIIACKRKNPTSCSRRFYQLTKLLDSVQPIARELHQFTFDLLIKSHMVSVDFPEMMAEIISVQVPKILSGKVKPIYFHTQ
Thyrotropin-releasing hormone receptor (Homo sapiens), sequence (P34981 whole entry, looked up): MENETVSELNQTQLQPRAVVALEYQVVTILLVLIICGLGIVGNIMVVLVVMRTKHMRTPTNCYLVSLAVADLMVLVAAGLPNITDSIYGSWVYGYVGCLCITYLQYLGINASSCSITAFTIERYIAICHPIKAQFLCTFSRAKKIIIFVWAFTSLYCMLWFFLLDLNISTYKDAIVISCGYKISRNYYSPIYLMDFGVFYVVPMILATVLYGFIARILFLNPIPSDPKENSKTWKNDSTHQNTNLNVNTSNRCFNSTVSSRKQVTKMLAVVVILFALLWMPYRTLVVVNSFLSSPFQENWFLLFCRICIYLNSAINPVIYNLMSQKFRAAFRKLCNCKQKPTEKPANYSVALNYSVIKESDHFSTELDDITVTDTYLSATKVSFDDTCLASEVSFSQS
Estrogen receptor (Homo sapiens), sequence (P03372 whole entry, looked up): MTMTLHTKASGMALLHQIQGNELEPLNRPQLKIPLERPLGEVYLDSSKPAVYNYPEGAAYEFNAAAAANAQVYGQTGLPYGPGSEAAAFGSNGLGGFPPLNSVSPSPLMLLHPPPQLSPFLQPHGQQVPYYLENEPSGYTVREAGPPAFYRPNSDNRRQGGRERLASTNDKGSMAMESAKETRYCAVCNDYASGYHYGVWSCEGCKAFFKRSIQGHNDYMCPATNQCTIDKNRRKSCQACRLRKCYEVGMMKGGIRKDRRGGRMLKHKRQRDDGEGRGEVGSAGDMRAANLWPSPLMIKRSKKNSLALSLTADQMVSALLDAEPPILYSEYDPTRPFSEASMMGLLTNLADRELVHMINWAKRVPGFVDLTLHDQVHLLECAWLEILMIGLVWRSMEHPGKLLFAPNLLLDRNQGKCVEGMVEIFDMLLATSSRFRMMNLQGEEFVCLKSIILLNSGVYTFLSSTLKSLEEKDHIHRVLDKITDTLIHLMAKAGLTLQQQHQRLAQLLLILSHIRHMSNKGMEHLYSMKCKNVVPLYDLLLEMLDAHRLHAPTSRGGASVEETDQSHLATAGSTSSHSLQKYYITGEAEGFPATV

CCCCCCCCc1ccc(Nc2ccc(CCCCCCCC)cc2)cc1
inactive: [1] | [2] | [3] | [4] | [5] | [6] | [7] | [8] | [9] | [10] | [11] | [12] | [13] | [14] | [15] | [16] | [17] | [18] | [19]

C=CC(=O)OCC(Br)CBr (stereo unspecified)
inactive: [1] | [2] | [3] | [4] | [5] | [6] | [7] | [8] | [9] | [10] | [12] | [13] | [14] | [17] | [18]

C=CC(C)(C)O
inactive: [1] | [2] | [3] | [4] | [5] | [8] | [9] | [10] | [11] | [12] | [13] | [14] | [17] | [18] | [19]

Oc1ccc2c(c1)CCC2
inactive: [1] | [2] | [3] | [4] | [5] | [8] | [10] | [11] | [12] | [13] | [14] | [15] | [16] | [17] | [18] | [19]

N#CCCOCCC#N
inactive: [1] | [2] | [3] | [4] | [5] | [6] | [7] | [8] | [9] | [10] | [11] | [12] | [13] | [14] | [15] | [16] | [17] | [18] | [19]

C/C=C/C(=O)OCC(C)C
inactive: [1] | [2] | [3] | [4] | [5] | [6] | [7] | [8] | [9] | [10] | [12] | [13] | [14] | [15] | [16] | [17] | [18]

Cc1cccc2c1ccc1ccccc12
inactive: [1] | [2] | [3] | [4] | [5] | [8] | [9] | [10] | [12] | [13] | [14] | [15] | [17] | [18] | [19]
